# ROMK mod – modulates human ROMK potassium channel activity; P48048; Tet-inducible ROMK, thallium flux fluorescence; actives lie on both sides; B-score at 10 µM; 130,000 tested, 2% active; AID 1918;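 active means signal ratio slope over the read window, or its plate-corrected B-score, at least 3 SD from the plate mean, either direction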;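 further: B-score of the F/F0 ratio slope over 7 to 12 s after thallium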
# Target sequence (P48048 whole entry, looked up): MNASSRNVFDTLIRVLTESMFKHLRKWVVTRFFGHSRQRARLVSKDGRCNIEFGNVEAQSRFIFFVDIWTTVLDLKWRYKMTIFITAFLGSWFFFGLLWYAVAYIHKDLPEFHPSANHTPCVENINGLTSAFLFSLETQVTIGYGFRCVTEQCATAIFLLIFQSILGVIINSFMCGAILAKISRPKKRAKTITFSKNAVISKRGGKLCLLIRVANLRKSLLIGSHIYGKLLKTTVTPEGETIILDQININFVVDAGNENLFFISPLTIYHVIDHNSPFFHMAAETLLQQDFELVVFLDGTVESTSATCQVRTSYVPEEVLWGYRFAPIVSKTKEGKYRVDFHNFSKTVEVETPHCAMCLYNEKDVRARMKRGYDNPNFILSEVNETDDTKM
# PTEN del growth – growth suppressors of cells with PTEN tumor suppressor deletion. AID 827. 140,000 tested, 1.2% active. viability, % at 10 µM. HCT116 PTEN-null viability, CellTiter-Glo, 60 h; hits give low values;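 active means viability at or below a set limit, 4 SD under the median of all tested compounds, cut at about 3.7% in these data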;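 further: PTEN knockout HCT116 line with beta catenin targeted HCT116 as companion control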
# Lmaj promast – inhibitors of Leishmania major promastigote growth. AID 1063. 200,000 tested, 9% active. inhibition, % at 10 µM. Leishmania major promastigotes, resazurin fluorescence viability; in the data active means inhibition above about 50%;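 further: promastigotes grown with compound for 44 hours at 28 °C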
# INS promoter inh – TRM-6 insulin promoter activity inhibition. TRM-6 cells (human fetal islet line), insulin promoter-eGFP reporter, imaging; reporter expression induced with tamoxifen. inhibition, % at 2 µM. 130,000 tested, 0.9% active;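 active means inhibition above the mean plus 3 SD, with well images judged a real hit on visual review, cut at about 60% in these data, passing the limit was not always enough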
# HCT116 bCat-KO – beta-catenin-lacking colon tumor cell growth suppression; HCT116 beta-catenin knockout viability, CellTiter-Glo, 60 h; hits give low values; viability, % at 10 µM; 140,000 tested, 1.5% active; AID 818;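 active means viability at or under a set limit, the compound median less 4 SD, cut at about 6% in these data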;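 further: 0% = Hyamine 1622 control at 20 µM and 100% = untreated cell control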
# p97 inhibitor – blocks human p97 ATPase activity; P55072; recombinant p97 ATPase, Kinase-Glo ATP luminescence, 3 h; inhibition, % at 8 µM; 220,000 tested, 0.42% active; AID 1481; in the data active means inhibition above about 15%;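 further: 0% = DMSO vehicle and 100% = wells lacking enzyme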
# Starred values were filed as active, the others as inactive; / = no result shown. The list is not random: actives were taken first. Their share in the collection is about 10%.
SMILES,ROMK mod,PTEN del growth,Lmaj promast,INS promoter inh,HCT116 bCat-KO,p97 inhibitor
COc1cccc(NC(=S)NCCC(c2ccccc2)c2ccccc2)c1,/,76.3,100.4*,/,70.1,-3.2
CC(=O)c1ccc(NC(=S)NN2C(C)CCCC2C)cc1 (stereo unspecified),-0.696,/,-3.9,/,/,-5.9
Cc1cc(C(=O)N/N=C/c2sc(N3CCOCC3)nc2-c2ccccc2)c(C)o1,0.433,/,52.3*,28.6,/,6.9
CC1Cc2ccccc2N1C(=O)C1CCN(S(=O)(=O)Cc2ccccc2)CC1 (stereo unspecified),-1.29,107.3,54.2*,/,89.6,3.3
Cc1cc(C)n(-c2nc(N(c3ccccc3)c3ccccc3)nc(-n3nc(C)cc3C)n2)n1,/,19.0,54.1*,60.0,21.2,-2.5
COc1ccc(-c2cc(C(F)(F)F)nc(SCC(=O)NCCCN3CCOCC3)n2)cc1,-1.42,/,-1.0,/,/,-1.5
CC(C)(C)NCC(O)CON=C1c2ccccc2-c2ccccc21 (stereo unspecified),-2.25,/,98.8*,/,/,3.5
O=C(COC(=O)[C@H](Cc1c[nH]c2ccccc12)NC(=O)c1ccc(Cl)cc1)Nc1ccc2c(c1)OCO2,-0.201,91.6,100.0*,20.8,94.8,-1.4
C=CCOc1ccccc1/C=c1\sc2nc(=O)c(C)nn2c1=O,0.769,74.0,100.0*,-42.9,78.1,-2.2
CCc1nnc(SCC(=O)Nc2ccc3c(c2)OCO3)o1,0.197,101.0,5.4,67.9*,112.5,-6.6
CCC(=O)Nc1ccc(C(=O)Cn2ncc(Cl)c(Cl)c2=O)cc1,/,/,/,/,/,10.3
Cc1ccccc1-c1n[nH]c(=S)n1/N=C/c1c(C)nn(-c2ccccc2)c1C,/,58.7,6.7,-51.9,58.8,-2.4
CC(=O)c1ccc(N=c2scc(C)n2C(C)C)cc1,0.448,/,8.3,/,/,0.6
CC1Cc2ccccc2N1S(=O)(=O)c1cccc(C(=O)NCCCn2ccnc2)c1 (stereo unspecified),-0.0373,/,15.3,/,/,-2.6
COc1ccc(/C=C(/C(=O)c2ccc(Cl)cc2Cl)n2cncn2)cc1,-1.54,81.7,23.3,/,83.3,6.9
O=C(N/N=C/c1sc(N2CCOCC2)nc1-c1ccccc1)c1ccccc1O,-0.957,16.0,44.1,23.1,16.4,3.2
COCC(C)OC(=O)C(C#N)c1nc2ccccc2nc1N1CCN(Cc2ccccc2)CC1 (stereo unspecified),-1.54,62.1,67.2*,-11.1,77.4,0.1
CC(=O)N=c1sc2c3ccccc3ccc2n1C,/,89.0,63.4*,/,88.5,5.1
CCN1CCN(Cc2c(O)ccc3c(=O)c(-c4ccc(OC)c(OC)c4)c(C)oc23)CC1,0.495,99.6,100.0*,23.1,101.0,-8.9
COC(=O)Cn1ncc(N2C3CC(CC(C)(C)C3)C2C)c(Cl)c1=O (stereo unspecified),0.422,92.5,81.0*,-2.7,94.2,0.2
COc1cc(CNCc2ccco2)ccc1OCc1ccccc1,/,83.0,99.6*,/,92.2,3.7
COC(=O)c1ccccc1NC(=O)COc1ccc(S(=O)(=O)NC(C)C)cc1,/,/,-3.4,/,/,0.0
CSCCC(NS(=O)(=O)/C=C/c1ccccc1)C(=O)NCCc1ccc(S(N)(=O)=O)cc1 (stereo unspecified),/,/,/,/,/,0.1
NC(=O)c1c(/N=C/c2cccs2)sc2c1CCCC2,/,/,/,/,/,7.1
O=C(N/N=C/c1ccccn1)c1ccc(NC(=O)c2cccc([N+](=O)[O-])c2)cc1,-0.0136,/,25.4,46.7,/,4.8
SMILES,ROMK mod,PTEN del growth,Lmaj promast,INS promoter inh,HCT116 bCat-KO,p97 inhibitor
Oc1ccc(/C=N/Nc2ncc(Br)cn2)c(O)c1,/,7.7,98.7*,/,6.0*,-2.8
COc1ccc([N+](=O)[O-])cc1NC(=O)Cc1ccc(Cl)cc1,/,64.3,47.9,44.8,62.5,2.1
O=C(NCCCN1CCOCC1)c1sc2cc(Cl)ccc2c1Cl,/,/,91.6*,7.7,/,-1.1
CCCCN(CCCC)c1nc(OC)nc(-n2nnc(C(C)=O)c2C)n1,/,57.5,62.5*,-45.7,62.8,-5.6
CC(N)(C(=O)O)c1cccc(OCc2cccc(Cl)c2)c1 (stereo unspecified),/,/,/,/,/,2.0
COc1ccc(CCN(C)Cc2ccc(OCc3ccccc3)c(OC)c2)cc1OC,-0.783,55.5,64.4*,/,53.7,-7.5
O=C(C1=C[C@@H](c2ccc(Br)cc2)C[C@@H](OCCCCO)O1)N1CCN(Cc2ccccc2)CC1,/,/,19.0,/,/,-8.7
C=CCn1c(C)cc(-c2csc(NCC)n2)c1C,-0.557,/,35.1,/,/,1.0
NC(=S)c1cc2cc(Br)ccc2oc1=O,0.0397,/,-7.0,40.0,/,4.2
Cc1nc(=O)c(-c2ccccc2)c(C)n1-c1ccc(O)cc1,0.4,102.7,-10.1,100.0*,80.2,-1.7
Cc1cc([N+](=O)[O-])nn1CCCC(=O)Nc1cc(Cl)ccc1Cl,-2.69,/,12.6,/,/,4.7
COc1ccccc1CNC(=O)CCc1c(C)nc2cc(-c3ccccc3OC)nn2c1C,0.11,/,/,/,/,1.7
Cc1cc(C(=O)CSc2nc(N)cc(N)n2)c(C)n1-c1cccc(F)c1,-0.297,74.2,76.9*,38.5,89.7,1.4
O=C(O)c1cc2c([nH]c1=O)CCCC2,/,91.9,9.5,48.3,85.7,2.4
O=C1CSC(c2nn(-c3ccccc3)cc2-c2cc3ccccc3oc2=O)N1Cc1ccco1 (stereo unspecified),/,53.2,51.7*,-18.2,59.4,0.6
CC(C)(C)OC(=O)C(Cc1ccc(OC(C)(C)C)cc1)NC(=O)CNC(=O)CNC(=O)OCc1ccccc1 (stereo unspecified),-0.988,76.5,32.4,-26.7,74.0,-2.6
CCOC(=O)C1=C(N)Oc2cc(C)n(CCc3ccc(OC)c(OC)c3)c(=O)c2C1c1cccnc1 (stereo unspecified),/,90.0,93.6*,54.5,105.6,-2.5
O=[N+]([O-])c1cc2c(cc1/C=N/Nc1nc(N3CCCC3)nc(N3CCCC3)n1)OCO2,0.486,92.1,75.7*,-40.7,88.5,5.3
COc1ccc(/C=C2\SC(=S)N(C(Cc3ccccc3)C(=O)O)C2=O)cc1 (stereo unspecified),-0.409,/,0.9,/,/,-2.4
Cc1ccc(NC(=O)C2(c3ccccc3)CC2(Cl)Cl)cc1C (stereo unspecified),/,64.9,67.4*,-41.2,73.2,5.1
NC(=O)C1CCN(CC(O)CSc2ccccc2)CC1 (stereo unspecified),0.00691,/,/,/,/,4.7
CC(c1ccccc1)N1CC(C(=O)N2CCN(c3ccc(F)cc3)CC2)CC1=O (stereo unspecified),-0.0489,89.9,3.5,0.0,86.8,3.6
Cc1cccc(NC2=NCC(=O)N2Cc2cccs2)c1,-0.922,/,0.6,/,/,7.9

# Screening data as filed in PubChem BioAssay.
